Measurements as given in PubChem BioAssay (NCATS).

target: Cytochrome P450 3A4 (Homo sapiens) (UniProt P08684); test: qHTS Assay for Activators of Cytochrome P450 3A4 (AID 885); settings: recombinant CYP3A4, Luciferin-PPXE luminescence, 60 min; series mostly up to 57.1 µM; activity change, positive = activation: at the top concentration; further: nearly all actives have a fitted effect of over 65% in size
Summary of the method: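 Using 20nM recombinant human CYP3A4 in potassium phosphate (200mM), substrate Luciferin-PPXE at 25uM, luminescent luciferin detection followed a 60-min RT NADPH reaction; data scaled to 57 uM ketoconazole.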

Chain of Cytochrome P450 3A4 (Homo sapiens) (P08684 whole entry, looked up): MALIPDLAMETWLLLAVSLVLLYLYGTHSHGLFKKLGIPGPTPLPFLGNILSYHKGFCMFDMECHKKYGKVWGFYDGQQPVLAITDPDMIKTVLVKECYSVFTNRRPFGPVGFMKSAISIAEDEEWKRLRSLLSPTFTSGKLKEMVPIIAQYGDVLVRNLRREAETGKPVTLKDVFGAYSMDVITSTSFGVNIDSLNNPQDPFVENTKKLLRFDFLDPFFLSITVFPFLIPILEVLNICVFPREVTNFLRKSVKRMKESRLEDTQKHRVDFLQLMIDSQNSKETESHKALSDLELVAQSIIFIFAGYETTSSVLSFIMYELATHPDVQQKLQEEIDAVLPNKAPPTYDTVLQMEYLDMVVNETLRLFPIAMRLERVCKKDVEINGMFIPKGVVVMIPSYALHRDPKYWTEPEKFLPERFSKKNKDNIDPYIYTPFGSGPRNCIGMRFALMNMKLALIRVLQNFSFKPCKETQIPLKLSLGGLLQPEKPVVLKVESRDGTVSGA

Activity change, positive = activation, inactive:
CCC1=C2CC[C@H]3C(=O)N(c4ccccc4)C(=O)[C@H]3[C@H]2[C@@]2(C)C(=NCc3ccccc3)OC(=O)N2C1=O -88.1%
CCC1=C2CC[C@H]3C(=O)N(c4ccccc4)C(=O)[C@H]3[C@H]2[C@@]2(C)C(=NCC3CC3)OC(=O)N2C1=O -80.3%
CCCCCCNC(=O)Nc1ccc(S(=O)(=O)Nc2ccc(CCNC[C@H](O)COc3ccc(O)cc3)cc2)cc1 -63.5%
CCC1=C2CC[C@H]3C(=O)NC(=O)[C@H]3[C@H]2[C@@]2(Cc3ccccc3)C(=NCc3ccccc3)OC(=O)N2C1=O -87.7%
CCC1=C(OC(=O)N(CC)CC)N2C(=O)OC(=NCC(=O)OC)[C@]2(Cc2ccccc2)[C@H]2C1=CC[C@H]1C(=O)N(C)C(=O)[C@H]12 -94.1%
CN1C[C@@H]2C(c3ccc(C(F)(F)F)cc3)C3(c4ccc(C#N)cc4)CC2(C3)[C@H]1c1ccccc1 (stereo partly specified) -60.3%
CO[C@@H]1COC(=O)CCC[C@@H](C)[C@H](OC)COC(=O)[C@H](Cc2ccccc2)NC(=O)C/C=C\[C@H]1C -87.8% [at 11.4 µM]
CCC1=C(OC(=O)N(CC)CC)N2C(=O)OC(=NCC(=O)OC)[C@]2(Cc2ccccc2)[C@H]2C1=CC[C@H]1C(=O)N(CC(=O)OC)C(=O)[C@H]12 -68.7%
CCC1=C(OC(=O)N(CC)CC)N2C(=O)OC(=NCC3CC3)[C@]2(C)[C@H]2C1=CC[C@H]1C(=O)N(C)C(=O)[C@H]12 -78.1%
COC(=O)c1cccc(C23CC4(C2)[C@H](CN(C)[C@@H]4c2ccccc2)C3c2ccccc2)c1 (stereo partly specified) -85.4%
CCC1=C(OC(=O)N(CC)CC)N2C(=O)OC(=NCCc3c[nH]c4ccccc34)[C@]2(Cc2ccccc2)[C@H]2C1=CC[C@H]1C(=O)NC(=O)[C@H]12 -90.8%
